Source: PubChem BioAssay
NALP1 inh: blocks the NALP1 inflammasome reconstituted in yeast. S. cerevisiae NALP1/ASC/caspase-1 growth, X-gal OD620, 72 h. inhibition, % at 10 µM. 0.61% of 280,000 active; in the data active = inhibition mostly above about 24%, no sharp cut-off; inactive = mostly below about 32%
OPRM1-OPRD1 inv: inverse agonists of human mu-delta opioid receptor heterodimerization. inhibition, % at 9.3 µM. AID 504357. P35372+P41143. cell-based MOR-DOR heterodimer luminescence, inverse agonism. 0.21% of 340,000 active; in the data active = inhibition above about 22%, passing the limit was not always enough
PolyA inhibitor: inhibitors of polyadenylation in S. cerevisiae; S. cerevisiae SKY197-pL101 polyadenylation reporter, beta-gal luminescence; efflux-impaired pdr1/pdr3 knockout yeast; score 100 = 6 SD above DMSO; activity score, % at 12 µM; 0.02% of 300,000 active; AID 1875;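 active = lowest replicate activity score at least 50, where 100 means six control SD above control mean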;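 also: yeast exposed to compound for 9 h at 30 °C; higher score means more reporter readthrough which indicates perturbed polyadenylation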
HTR5A ag: activates human HTR5A in OPRM1-OPRD1 agonist counter-screen. activation, % at 9.3 µM. HTR5A agonist assay, luminescence, cell-based. 0.61% of 340,000 active. AID 504692; in the data active = activation mostly above about 9.5%, no sharp cut-off; inactive = mostly below about 7.6%
Target sequence (P47898 whole entry, looked up): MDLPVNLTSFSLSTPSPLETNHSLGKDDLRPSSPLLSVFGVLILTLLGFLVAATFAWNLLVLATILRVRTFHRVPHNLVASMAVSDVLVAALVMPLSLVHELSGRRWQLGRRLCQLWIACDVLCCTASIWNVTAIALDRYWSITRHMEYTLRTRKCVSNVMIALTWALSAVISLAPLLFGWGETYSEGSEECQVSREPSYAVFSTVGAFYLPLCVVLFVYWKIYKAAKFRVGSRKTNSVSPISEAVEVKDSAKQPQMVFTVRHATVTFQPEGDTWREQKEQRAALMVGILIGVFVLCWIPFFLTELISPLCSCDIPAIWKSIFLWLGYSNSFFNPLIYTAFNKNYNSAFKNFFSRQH
HTR5A inv ctr: HTR5A inverse agonism, opioid heterodimer counter-screen; 0.083% of 340,000 active; inhibition, % at 9.3 µM; P47898; HTR5A cell line, luminescence; in the data active = inhibition mostly above about 23%, no sharp cut-off; inactive = mostly below about 18%
OPRM1-OPRD1 ag: OPRM1-OPRD1 heterodimerization agonism. cells, luminescence. P35372+P41143. 0.3% of 340,000 active. AID 504326. activation, % at 9.3 µM; in the data active = activation above about 18%
Numbers stand for hits; . = inactive; ? = inconclusive; / = no result given. In the library only some 1.6% were active in any assay of this set; here they are far more common.

SMILES	NALP1 inh	OPRM1-OPRD1 inv	PolyA inhibitor	HTR5A ag	HTR5A inv ctr	OPRM1-OPRD1 ag
O=S(=O)(c1ccc2c(c1)OCCO2)N1CCC(O)(c2ccc(Cl)cc2)CC1	35	.	.	.	.	.
CCOC(=O)c1c(-c2ccccc2)oc2cc(CN(C)C)c(O)c(CN(C)C)c12	/	.	.	12	.	.
O=C(CCCN1C(=O)c2ccccc2C1=O)Nc1ccccc1	.	.	.	.	.	.
COc1ccc2[nH]c(C)c(CCNC(=S)Nc3cccc(C)c3)c2c1	.	.	.	.	.	.
CC1CCN(CC(O)COc2ccc(-c3ccccc3)cc2)CC1 (stereo unspecified)	.	.	.	.	.	.
COc1ccc(C(=O)CSc2nnc(NC(=O)C3CC(=O)N(c4ccccc4C)C3)s2)cc1 (stereo unspecified)	.	.	.	.	.	.
O=C(CN(C(=O)c1ccco1)c1cccc(F)c1)NCc1ccc(F)cc1	.	.	.	11	.	.
COc1ccc(S(=O)(=O)CC(=O)Nc2nnc(C(F)(F)F)s2)cc1	.	.	.	.	.	.
CCOc1ccc(S(=O)(=O)N2CCOCC2)cc1NS(=O)(=O)c1ccc(OC)c([N+](=O)[O-])c1	/	.	.	.	.	.
CCCOC(=O)c1c(NC(=O)CSc2nc(-c3ccco3)cc(C(F)(F)F)n2)sc(C(=O)OC)c1C	41	.	.	.	.	.
CCc1cc(OCCCCNCc2ccccc2)ccc1Cl	63	.	.	.	.	.
O=C(CCC1CCCC1)c1c(O)c2ccccc2oc1=O	40.0	.	.	.	.	.
COc1ccc(C(F)(F)F)cc1N/C=C/c1nnnn1-c1ccc2ccccc2c1	/	.	.	12	.	.
C/C(=N/NS(=O)(=O)c1ccccc1)c1c[nH]c2ccccc12	.	.	.	12	.	.
O=C(c1ccc(Cl)cc1)C(CN1CCCC1)c1ccccc1 (stereo unspecified)	43	.	.	.	.	.
O=C(Cn1c(=O)oc2ccccc21)Nc1ccccc1Cl	.	.	.	.	.	.
COC(=O)C1=C(C)N(Cc2ccccc2)C(=NCCc2cccnc2)N[C@H]1c1ccc(Br)cc1	/	.	/	.	.	.
CN(C)c1ccc(NC(=O)CN2CCN(CC(=O)Nc3ccc(F)cc3)CC2)cc1	.	.	.	.	.	.
CCc1nnc(SCC(=O)NC2CC2)n1CC	.	.	.	.	.	.
COc1cc(OC)c(N(C)S(=O)(=O)c2cccc(C(=O)Nc3nccs3)c2)cc1Cl	/	.	/	.	.	.
COC(=O)CCCC1=CC2=CC(=O)C(C)(OC(=O)c3cccs3)C(=O)C2=CN1CCCCO (stereo unspecified)	/	.	.	12	.	.
CCCNC(=O)Cn1c(=O)oc2cc(S(=O)(=O)N3CC(C)CC(C)C3)ccc21 (stereo unspecified)	.	.	.	11	.	.
O=C(Nc1cccc(F)c1)OC(CN1CCCCC1)C(F)(F)F (stereo unspecified)	.	.	.	.	.	.
CCOc1ccccc1N1CCN(Cc2cn[nH]c2-c2ccc(F)cc2)CC1	.	.	.	14	.	.
CC[n+]1ccc(/C=C/c2ccc(N(C)C)cc2)c2ccccc21	45	.	/	.	34	.
SMILES	NALP1 inh	OPRM1-OPRD1 inv	PolyA inhibitor	HTR5A ag	HTR5A inv ctr	OPRM1-OPRD1 ag
COc1ccccc1NC(=O)CSc1nncn1N	.	.	.	13	.	.
CCC(=O)NC(c1ccc(N(C)C)cc1)c1c(O)ccc2ccccc12 (stereo unspecified)	.	.	.	.	.	.
CC1=C(C(=O)OCC2CCCO2)C(c2cccc(O)c2)NC(=O)N1 (stereo unspecified)	.	.	?	.	.	.
Cc1cccc(C)c1NC(=O)CN(C)C(=O)Cn1c(=O)cnc2ccccc21	29.9	.	.	.	.	.
CC(C)(C)[C@H]1COC(=O)CCCC/C=C\C[C@H](CC(=O)N(CCO)Cc2ccccc2)C(=O)N1	/	.	/	.	.	.
CCCCCN(C(=O)CCC(=O)OCc1ccc(C(C)C)cc1)c1c(N)n(CCCC)c(=O)[nH]c1=O	/	.	.	.	.	.
CCOc1ccc(NC(=O)C2CCN(S(=O)(=O)c3ccc4c(c3)NC(=O)C(C)S4)CC2)cc1 (stereo unspecified)	.	.	.	10	.	.
COc1ccc(OC)c(-n2cnc3cc(C(=O)NCCCN4CCOCC4)ccc32)c1	23	.	.	.	.	.
COc1cccc(-c2csc(N3CCN(C(=S)Nc4ccc(Cl)cc4)CC3)n2)c1	.	.	.	.	.	.
CCOC(=O)[C@H]1[C@H]2COc3ccc(Cl)cc3[C@@H]2N2C(=O)c3ccccc3NC(=O)[C@@]12C	/	.	/	.	.	.
Cc1c(NC(=O)/C(C#N)=C/c2ccc(-c3ccccc3Cl)o2)c(=O)n(-c2ccccc2)n1C	.	.	.	12	.	.
CCOc1ccc(C(=O)CCC(=O)N2CCN(c3ccc(O)cc3)CC2)cc1	/	.	/	.	.	.
CCN(CC)CCNC(=O)c1ccc(NC(=O)c2cc(S(=O)(=O)N3CCCCC3)ccc2C)cc1	/	.	.	12	.	.
Cc1nc2ccccc2nc1N1CCCCC1	.	.	/	.	.	.
O=C(NCc1ccco1)c1cc(-c2cccc(Cl)c2)on1	.	.	.	.	.	.
COc1ccc(-c2cc(C(=O)O)no2)cc1	.	.	.	9.8	.	.
Cc1cc(NC(=O)COc2ccccc2)n(-c2ccccc2)n1	.	.	.	.	.	.
Cc1nnc(SCC(=O)NC2CCCC2)n1-c1ccccc1	/	.	/	.	.	.
S=c1sc2c(N3CCOCC3)ncnc2n1-c1ccccc1	39	.	.	.	.	.
Cc1ccc(-c2nn(-c3ccccc3)cc2CO)cc1	.	.	.	.	.	.
COc1ccc(C2C(C(=O)c3ccc(C)o3)=C(O)C(=O)N2c2cc(C)on2)cc1OC (stereo unspecified)	.	.	.	.	.	.
C[C@H](NCc1c[nH]c2ccccc12)c1ccccc1	.	.	.	.	.	.
C=CCNc1cc(C(F)(F)F)nc(-c2ccccn2)n1	.	.	.	.	.	.
O=C(CCl)Nc1cc(-c2ccccc2)nn1-c1ccccc1	77	.	.	.	.	.
CC1CCCN(CCCOc2ccc(Cl)cc2Br)C1 (stereo unspecified)	50	.	.	.	.	.
SMILES	NALP1 inh	OPRM1-OPRD1 inv	PolyA inhibitor	HTR5A ag	HTR5A inv ctr	OPRM1-OPRD1 ag
Clc1ccc(OCCOCCN2CCc3ccccc3C2)c(Cl)c1	56	.	.	.	.	.
C=C[C@H](CC(C)C)N(Cc1ccccc1)S(=O)(=O)N(Cc1ccccc1)[C@@H](C=C)CC(C)C	/	42	/	.	32	.
CCc1nnc(NS(=O)(=O)c2ccc(Nc3ccc([N+](=O)[O-])c4nonc34)cc2)s1	.	36	.	.	31	.
Cc1ccnc(NC2CCCCC2)c1	21	.	.	.	.	.
COC(=O)c1ccccc1NC(=O)CSc1nc(N)cc(N)n1	32	.	.	.	.	.
CCCCS(=O)Cc1ccccc1 (stereo unspecified)	.	.	.	.	.	.
O=C(CCN1C(=O)/C(=C/c2ccccc2)SC1=S)NCCc1ccc(O)cc1	.	.	.	13.7	.	.
